Screens deposited in PubChem BioAssay by several laboratories.
Shown are actives, neighbours in structure and some others; about 7.2% of the full set was active somewhere.
Bfl-1 A1 inh: inhibitors of the anti-apoptotic protein A1, read as caspase activation; MEF A1-2A-BIM cells, Caspase-Glo 3/7 luminescence, 3 h; percent of clofoctol response, vehicle zero; caspase activation, % (test concentration not listed); 330,000 compounds, 0.066% hits;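 active = over half of replicate activation scores above 10%, or exactly half above 10 with the replicate mean above 10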
SUMO Mot1 rescue: blocks SUMOylation pathway, rescuing yeast Mot1-301 growth; 320,000 compounds, 1% hits; S. cerevisiae Mot1-301 growth rescue, ATP luminescence, 38.5C; percent above DMSO median, 100 means doubled; growth rescue, % at 18.8 µM;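 active = every valid replicate shows activation above 250% relative to neutral control wells; inactive = the rest, any valid replicate at or below 250%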;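 note: OY570 slx delta 5 strain wells were the positive control but not used for scaling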
AHR activator: activates the human aryl hydrocarbon receptor; AHR-responsive luciferase reporter cells, luminescence; activation, % at 5 µM; 320,000 compounds, 2.5% hits; AID 2796; in the data active = activation above about 47%;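 note: 0% = vehicle wells and 100% = reference agonist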
Target sequence (P35869 whole entry, looked up): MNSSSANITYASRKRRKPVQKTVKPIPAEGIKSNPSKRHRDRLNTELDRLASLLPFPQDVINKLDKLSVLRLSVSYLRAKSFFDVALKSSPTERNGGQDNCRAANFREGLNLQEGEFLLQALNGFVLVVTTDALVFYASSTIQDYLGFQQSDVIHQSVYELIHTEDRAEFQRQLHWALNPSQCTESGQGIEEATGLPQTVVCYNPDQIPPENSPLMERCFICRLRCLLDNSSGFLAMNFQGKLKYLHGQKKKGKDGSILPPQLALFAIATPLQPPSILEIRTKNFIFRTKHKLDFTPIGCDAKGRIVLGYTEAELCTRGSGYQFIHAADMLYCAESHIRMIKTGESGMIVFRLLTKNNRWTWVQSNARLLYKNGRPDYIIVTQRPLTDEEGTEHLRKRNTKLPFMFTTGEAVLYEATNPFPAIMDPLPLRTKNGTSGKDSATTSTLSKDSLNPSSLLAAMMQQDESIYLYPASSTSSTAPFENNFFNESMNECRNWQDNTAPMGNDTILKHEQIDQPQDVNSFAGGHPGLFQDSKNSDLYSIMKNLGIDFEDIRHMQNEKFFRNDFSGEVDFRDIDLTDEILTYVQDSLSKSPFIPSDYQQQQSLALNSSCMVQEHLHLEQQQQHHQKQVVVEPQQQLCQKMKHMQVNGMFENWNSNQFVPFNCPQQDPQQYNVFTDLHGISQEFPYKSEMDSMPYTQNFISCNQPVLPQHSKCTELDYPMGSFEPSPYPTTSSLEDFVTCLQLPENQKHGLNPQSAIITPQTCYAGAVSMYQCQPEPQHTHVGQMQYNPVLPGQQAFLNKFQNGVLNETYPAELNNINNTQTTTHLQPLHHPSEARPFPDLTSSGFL
ALR H2O2 inh: human ALR oxidase inhibition via reduced H2O2 | P55789 | purified ALR, DTT oxidation, H2O2 HRP-luminol luminescence | inhibition, % (test concentration not listed) | 290,000 compounds, 3.8% hits;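 active = mean replicate inhibition above about 79%, with every replicate also reaching it, limit read from the data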
VLA-4 inh: inhibition in a human VLA-4 binding assay; VLA-4 expressing cells, ligand binding flow cytometry; 330,000 compounds, 0.2% hits; inhibition, % (about 7 µM as worked out from the volumes in the protocol); P13612; AID 2557; in the data active = inhibition above about 50%
Efflux pump mplx: blocks antifungal efflux pumps in multiplex yeast assay. AID 485275. 330,000 compounds, 0.44% hits. inhibition, % at 10 µM. S. cerevisiae Candida pump triplex, Nile Red efflux;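 active = plate passing quality check with inhibition over a set limit, or well fluorescence over plate mean plus 4 SD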;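 note: Nile Red retained in pooled yeast measured as flow cytometry median fluorescence; 0% = buffer negative control and 100% = Enniatin B positive control; higher means more Nile Red kept so more efflux inhibition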
* marks the source's active call; other numbers are inactive results; ? = inconclusive; . = not tested or not shown.

SMILES	Bfl-1 A1 inh	SUMO Mot1 rescue	AHR activator	ALR H2O2 inh	VLA-4 inh	Efflux pump mplx
COc1ccccc1OCC#CCn1ccnc1	-0.6	20.5	59.7*	-1.6	1.1	0.0
CCc1cccc(NC(=O)CN(C)S(=O)(=O)c2cccc3cccnc23)c1	-0.2	1.9	8.4	-1.0	0.9	0.0
C=CCn1c(C)cc(C(=O)CSc2n[nH]c(N)n2)c1C	0.5	-0.5	50.0*	97.6*	-26.7	0.2
O=C(O)c1ccc(-c2ncc[nH]2)cc1	-1.3	-8.9	0.1	-2.1	17.8	0.5
COc1ccc(-c2sc3ccc(OC)cc3c2C#CCCO)cc1	-0.8	-9.5	60.9*	-2.4	1.0	0.1
CCCCCNC(=O)CSC1=N/C(=C\c2ccc(Cl)c(Cl)c2)C(=O)N1CC	-0.2	-16.1	-0.5	-5.0	3.4	0.0
Cc1cccn2c(=O)c(C=O)c(N3CCN(C)CC3)nc12	0.1	18.7	3.3	0.2	2.9	-0.2
Cc1ccc(Cl)cc1OCC(=O)NCCOC(=O)Nc1sc(=S)n(C)c1C	-0.1	-5.4	5.3	20.6	15.7	0.1
COc1cccc(-c2csc(NC3OC(=O)c4c3ccc(OC)c4OC)n2)c1 (stereo not drawn)	-2.6	-1.8	5.8	97.3*	-56.5	0.0
COc1cc2c(cc1OC)CN(CC(=O)Nc1ccc(Cl)c(S(=O)(=O)N(C)C)c1)CC2	-0.5	-24.0	-1.4	-3.6	12.0	0.1
O=C(NC(=S)NNC(=O)c1ccccc1O)c1ccc([N+](=O)[O-])cc1	-1.1	-24.3	1.4	4.2	3.6	-0.2
Cc1ccc(C(=O)NC(=S)NNC(=O)c2ccc([N+](=O)[O-])cc2)cc1	0.6	81.0	0.4	98.8*	7.4	-0.2
Cc1c(C)n(CC(O)CNc2ccccc2)c2ccccc12 (stereo not drawn)	-0.5	8.1	2.6	98.1*	25.0	-0.2
O=C(CCCNC(=O)c1ccc(Cl)cc1)Nc1ccc(Br)cc1	1.1	-2.8	70.6*	2.3	11.8	0.0
Cn1c2ccccc2c2cc(C(=O)NNS(=O)(=O)c3ccc(F)cc3)sc21	0.0	24.1	76.9*	3.3	14.4	-0.1
O=C(Nc1cccc(Br)c1)c1cc(S(=O)(=O)N2CCOCC2)cs1	-0.5	12.7	5.0	-13.7	-22.7	0.3
COC(C(=O)Nc1ccc(S(=O)(=O)Nc2cccc3ccccc23)cc1)c1ccccc1 (stereo not drawn)	0.7	7.3	-0.6	.	-15.8	-0.1
COc1cccc(N2CCN(c3ccc4nnc(CCC(=O)Nc5ccccc5OC)n4n3)CC2)c1	1.0	2.0	7.9	80.3*	11.9	0.1
CCN1/C(=C/C(C)=C/c2sc3ccccc3[n+]2CC)Sc2ccccc21	-1.5	-42.1	-4.8	99.0*	.	0.0
CC(=O)Nc1nc2cc3c(cc2s1)OCCO3	-5.6	-12.5	6.0	-11.2	12.7	0.1
COc1cc(NC(=O)c2ccc(-c3cccc(F)c3)o2)ccc1NC(=O)c1ccccc1Cl	-0.9	-6.2	-6.4	3.0	-8.8	0.0
Cc1nc2c(c(=O)c3ccccc3n2C)c(=O)n1C1CCCCCC1	-0.7	15.6	0.1	-12.3	-0.7	-0.1
O=C(/C=C/c1ccccc1)c1ccc2c(c1)OCCCCO2	-4.1	-22.5	6.3	20.0	-1.8	0.0
O=C(CSC1=NCCS1)Nc1ccc(S(=O)(=O)NC2CCCCC2)cc1	0.5	-16.8	1.0	98.3*	1.6	0.0
O=c1c2ccccc2nnn1CSc1nc2ccccc2[nH]1	-1.2	206.6	3.5	5.5	3.8	0.1
SMILES	Bfl-1 A1 inh	SUMO Mot1 rescue	AHR activator	ALR H2O2 inh	VLA-4 inh	Efflux pump mplx
Cc1cccc(NC(=S)c2nc3ccccc3s2)c1	-12.9	16.9	76.0*	.	1.9	0.0
COn1c(=O)c(-c2ccc(C)cc2)[n+]([O-])c2ccccc21	0.3	-3.1	31.3	-2.3	3.2	0.2
N#C/C(=N\Nc1ccc(Br)cc1)C(=N)N1CCOCC1	0.0	.	55.9*	98.3*	-1.0	-0.1
C/C(=N\Nc1cccc2cccnc12)c1ccc(N)cc1	-0.4	7.1	28.6	-24.8	-37.2	-0.2
Cc1ccc(NC2CCCN(C(=O)c3ccoc3)C2)cc1C (stereo not drawn)	.	.	16.7	99.3*	-13.9	0.2
CCC(Oc1ccc(Cl)cc1)C(=O)N1CC(=O)Nc2ccccc21 (stereo not drawn)	1.5	15.9	11.7	-3.8	4.4	0.0
COCCCNCCCCOc1ccc(Br)cc1C	0.9	269.3*	1.9	-19.1	2.6	-0.3
COc1ccc(S(=O)(=O)NCC(c2cccnc2)N2CCN(Cc3ccccc3)CC2)cc1C (stereo not drawn)	1.0	1.1	0.3	-6.7	-1.8	0.0
Cc1ccc(C2=C(O)c3ccccc3C(=O)C2=O)cc1	-0.7	-9.5	5.5	-12.4	2.0	-0.1
CC(c1ccco1)N(C(=O)c1ccccc1NS(=O)(=O)c1cccc([N+](=O)[O-])c1)c1ccccn1 (stereo not drawn)	0.1	6.9	0.4	-0.1	-9.4	0.1
O=C(N=C1SC2CS(=O)(=O)CC2N1c1ccc(F)cc1F)C1CC1 (stereo not drawn)	?	8.8	-2.3	-6.2	12.6	-0.2
O=C1c2ccccc2-c2nc3ncnn3c(-c3ccccc3Cl)c21	0.2	14.2	56.2*	-6.1	-40.9	-0.3
NNC(=O)CNC(c1ccccc1)c1cc(Br)ccc1N (stereo not drawn)	-0.7	33.3	2.1	18.5	0.5	0.1
CSc1ccc(-c2nc3cnccn3c2Nc2ccc3c(c2)OCO3)cc1	-0.4	-1.5	188.4*	99.6*	-5.7	0.0
Cc1cc(C)c(C#N)c(SCC(=O)NC(C)(C)C)n1	0.6	10.0	1.4	.	17.2	-0.2
COc1cccc(N2CCN(c3ccc4nnc(CCC(=O)Nc5ccc(F)cc5F)n4n3)CC2)c1	0.8	162.9	4.3	39.3	-11.1	0.0
CCCCCCC(=O)Nc1nc(C)c(-c2csc(Nc3ccccc3OC)n2)s1	0.1	-19.8	69.5*	.	26.4	-0.1
COc1ccc(-c2nc(NC3=NCCCCC3)sc2C)cc1	0.0	-14.4	73.1*	98.5*	-4.1	0.3
O=C(NCc1ccco1)c1ccc(N2CCOCC2)c([N+](=O)[O-])c1	0.1	10.7	4.8	-2.1	0.9	0.1
COc1cccc(/C=N/NC(=S)Nc2cccnc2)c1	-0.9	-10.0	58.3*	16.1	-4.8	-0.1
Clc1ccc(Sc2cc(N3CCOCC3)nc(-c3ccccc3)n2)cc1	0.2	-4.5	5.1	-15.3	2.0	0.2
Cc1ccc(NC(=O)CNc2cc(S(=O)(=O)N3CCOCC3)ccc2N2CCOCC2)cc1S(=O)(=O)N(C)C	-0.1	-1.8	-0.7	-6.4	6.8	0.0
Cc1csc(=Nc2ccccc2)n1C	0.3	1.9	-8.0	99.0*	3.8	0.2
COc1ccc(/C=C/C(=O)c2ccc[nH]2)c(OC)c1OC	0.1	11.6	25.2	-1.3	3.1	-0.2
CCN(CC)C(=O)CSC1=C(C#N)C(c2cccs2)C=C(C)N1 (stereo not drawn)	0.7	6.5	23.4	-1.9	-3.6	-0.1
CC1=NN(c2ccccc2)C(=O)/C1=C\c1cc(C)n(C)c1C	0.2	-7.9	53.6*	3.8	2.5	0.1
